AHR activator: human AHR activation. AHR-responsive luciferase reporter cells, luminescence. 320,000 compounds, 2.5% hits. P35869. activation, % at 5 µM; in the data active = activation above about 47%
SENP6 inh: inhibitors of human SENP6 protease; Q9GZR1; Recombinant SENP6 catalytic domain, aminoluciferin luminescence; inhibition, % at 10 µM; 330,000 compounds, 1.8% hits;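 active = inhibition above about 50% at the single tested dose, limit read from the data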
SENP8 block-1: SENP8 (human) protease inhibition; Q96LD8; recombinant SENP8, Nedd8 substrate fluorescence; inhibition, % at 20 µM; 360,000 compounds, 0.64% hits; in the data active = inhibition mostly above about 40%, no sharp cut-off; inactive = mostly below about 27%
EBI2 block: EBI2 (human) antagonism; P32249; EBI2 beta-arrestin recruitment, luminescence, 7a,25-OHC stimulated; inhibition, % at 5 µM; 360,000 compounds, 0.81% hits; AID 651636; in the data active = inhibition above about 38%;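 also: enzyme fragment complementation signal reports receptor beta-arrestin coupling in cells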
SENP7 block: inhibitors of human SENP7 protease. Q9BQF6. recombinant SENP7, Z-RLRGG-aminoluciferin luminescence, 40 min. inhibition, % at 5 µM. 330,000 compounds, 1.5% hits. AID 434973;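 active = inhibition above about 50% at the single test dose, limit read from the data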
SENP8 block-2: blocks the human protease SENP8. Q96LD8. inhibition, % at 10 µM. 330,000 compounds, 1.2% hits. AID 2540. purified SENP8, Z-RLRGG-aminoluciferin cleavage, luminescence; in the data active = inhibition above about 50%
Each line names hits and unclear results; the compound was inactive in the other large screens. The list is not random: actives were taken first. Their share in the collection is about 5%.

CCn1ncc(C(=O)Nc2cccc(Cl)c2)c1C	AHR activator 79.2
Cc1ccc(-c2ocnc2C(=O)Nc2ccccc2NC(=O)c2ccccn2)cc1	none
O=c1c(N=Nc2ccccc2)c[nH]n1-c1ccccc1	SENP8 block-1 54 (no result: AHR activator, SENP6 inh, SENP7 block, SENP8 block-2)
CC1=C(C(=O)N(C(C)C)C(C)C)CC(CC(=O)NCc2ccco2)C(=O)N1CCCN1CCCC1=O (stereo unspecified)	none (no result: AHR activator, SENP6 inh, SENP7 block, SENP8 block-2)
NC(=O)c1ccc(Cn2c(C(=O)c3ccc(Cl)cc3)c3ccccc3[n+]2[O-])cc1	none
CCN1CCN(c2cc(N3CCN(C(=O)c4ccco4)CC3)c3c4c(onc24)-c2ccccc2C3=O)CC1	SENP8 block-1 68
Cc1cc2c(cc1C)-n1nnnc1C(N1CCCNCC1)C(=O)N2 (stereo unspecified)	none (no result: AHR activator, SENP6 inh, SENP7 block, SENP8 block-2)
CCOC(=O)c1cnc2c(cnn2C)c1NCCCn1ccnc1	AHR activator 58.7
N#Cc1cccc(-n2nnnc2-c2ccc3c(c2)OCO3)c1	AHR activator 56.8
COc1cccc(C(=O)NC(=S)Nc2ccccc2N2CCCCC2)c1	AHR activator 73.1
CS(=O)(=O)Nc1ccc(C(=O)Nc2ccc3c(c2)OCO3)cc1	none
Cc1csc2ncc(C(=O)NCc3ccc4c(c3)OCO4)c(=O)n12	AHR activator 78.3 (no result: SENP8 block-1, EBI2 block)
CCOc1ccccc1N(CC(=O)Nc1ccc2c(c1)OCO2)S(C)(=O)=O	AHR activator 69
O=C(NCCc1ccccc1)c1ccccc1C(=O)NCCc1ccccc1	AHR activator 70.1
CCC(O)(CC)C(=O)N/N=C/c1cc(Br)cc(Br)c1O	EBI2 block 63.6
Cc1ccc(-c2ocnc2C(=O)Nc2nc(C)cs2)cc1	AHR activator 68.2
Cc1ccc(-c2cc(C(=O)N/N=C/c3c[nH]c4ccccc34)n[nH]2)o1	none
CCCCNC(=O)c1[nH]c(C)c(C(C)=O)c1C	AHR activator 67.0
CN1CCCC(C)(C(=O)Nc2ccc3scnc3c2)C1 (stereo unspecified)	none (no result: AHR activator, SENP6 inh, SENP7 block, SENP8 block-2)
COc1cccc(C(=O)NOCc2ccccc2)c1OC	none
O=C(Nc1nc2ccccc2s1)C1=NN(c2ccccc2)C(=O)CC1	none
O=C(COC(=O)c1cccc(Cl)c1)Nc1cc(Cl)ccc1Oc1ccccc1	none
Cc1cc(NC(=O)COC(=O)C2CSC3(C)CCC(=O)N23)ccc1Br (stereo unspecified)	none
O=S(=O)(c1ccccc1)c1ccc(N2CCCCCC2)cc1	none
Cc1ccc2c(c1)c1c3n2CCNC3CCC1 (stereo unspecified)	none
Cc1[nH]c2ccccc2c1/C=N/NC(=O)c1cccc(Br)c1	AHR activator 67.8
Cc1cc2nc(C(C)(C)C)c(Cc3ccsc3)n2c(C)c1Br	none (no result: AHR activator, SENP6 inh, SENP7 block, SENP8 block-2)
CCN(CC)C(=O)Oc1ccc(Br)cc1C(=O)Nc1ccc(F)cc1F	AHR activator 89
O=S(=O)(c1cc(Cl)ccc1Cl)N1CCCC1	none
CN=c1scc(-c2ccccc2F)n1/N=C/c1ccc(O)c(O)c1O	SENP8 block-1 43 (no result: AHR activator, SENP6 inh, SENP7 block, SENP8 block-2)
O=C(NC(=S)NCc1ccccc1)c1cccc(Cl)c1	none
Cc1cc(C)cc(OC(C)C(=O)Nc2ccc(S(=O)(=O)Nc3cc(C)nc(C)n3)cc2)c1 (stereo unspecified)	none
Cn1ncc([N+](=O)[O-])c1C(=O)N/N=C/c1c[nH]c2ccccc12	AHR activator 69.8
CC(=O)c1cccc(NC(=O)C(=O)Nc2cccc3ccccc23)c1	none
O=C(NCc1ccc2c(c1)OCO2)c1cccc([N+](=O)[O-])c1	none
COc1ccc2c([N+](=O)[O-])c(Cl)[nH]c2c1	none
CC(=O)Nc1nc(SCC(=O)Nc2nnc(C)s2)[nH]c(=O)c1NC(=O)c1cccs1	none
O=C(O)c1ccc(NCc2nc3ccccc3n2Cc2ccccc2)cc1	none
COCCCNC(=O)c1cc2c(-c3ccc(Cl)cc3)nn(C)c2s1	AHR activator 63.8
CCc1ccc(Nc2cnn(-c3nc4ccccc4s3)c(=O)c2Cl)cc1	AHR activator 49.0
Cc1ccccc1SCC(=O)NCC1(N2CCCCC2)CCCCC1	none (no result: AHR activator, SENP6 inh, SENP7 block, SENP8 block-2)
O=C(NNS(=O)(=O)c1ccc(Cl)cc1)c1sccc1-n1cccc1	none

Screening results deposited in PubChem by several laboratories.
